According to paper PMC4336329 (PLoS ONE, 2015):
The campaign covered roughly 310,000 compounds. About 14,000 (4.5%) showed an effect of 50% or more. The effect is printed as a negative number. This excerpt belongs to a sample that is enriched for strong results.

target: human ether-à-go-go-related gene (hERG) potassium channel (human, UniProt Q12809); experiment: primary screen, population patch clamp on CHO cells stably expressing hERG; higher = less effect of the substance
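Also: peak tail current of the secondary pulse compared with the same well before compound.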

human ether-à-go-go-related gene (hERG) potassium channel, sequence (Q12809 whole entry, looked up): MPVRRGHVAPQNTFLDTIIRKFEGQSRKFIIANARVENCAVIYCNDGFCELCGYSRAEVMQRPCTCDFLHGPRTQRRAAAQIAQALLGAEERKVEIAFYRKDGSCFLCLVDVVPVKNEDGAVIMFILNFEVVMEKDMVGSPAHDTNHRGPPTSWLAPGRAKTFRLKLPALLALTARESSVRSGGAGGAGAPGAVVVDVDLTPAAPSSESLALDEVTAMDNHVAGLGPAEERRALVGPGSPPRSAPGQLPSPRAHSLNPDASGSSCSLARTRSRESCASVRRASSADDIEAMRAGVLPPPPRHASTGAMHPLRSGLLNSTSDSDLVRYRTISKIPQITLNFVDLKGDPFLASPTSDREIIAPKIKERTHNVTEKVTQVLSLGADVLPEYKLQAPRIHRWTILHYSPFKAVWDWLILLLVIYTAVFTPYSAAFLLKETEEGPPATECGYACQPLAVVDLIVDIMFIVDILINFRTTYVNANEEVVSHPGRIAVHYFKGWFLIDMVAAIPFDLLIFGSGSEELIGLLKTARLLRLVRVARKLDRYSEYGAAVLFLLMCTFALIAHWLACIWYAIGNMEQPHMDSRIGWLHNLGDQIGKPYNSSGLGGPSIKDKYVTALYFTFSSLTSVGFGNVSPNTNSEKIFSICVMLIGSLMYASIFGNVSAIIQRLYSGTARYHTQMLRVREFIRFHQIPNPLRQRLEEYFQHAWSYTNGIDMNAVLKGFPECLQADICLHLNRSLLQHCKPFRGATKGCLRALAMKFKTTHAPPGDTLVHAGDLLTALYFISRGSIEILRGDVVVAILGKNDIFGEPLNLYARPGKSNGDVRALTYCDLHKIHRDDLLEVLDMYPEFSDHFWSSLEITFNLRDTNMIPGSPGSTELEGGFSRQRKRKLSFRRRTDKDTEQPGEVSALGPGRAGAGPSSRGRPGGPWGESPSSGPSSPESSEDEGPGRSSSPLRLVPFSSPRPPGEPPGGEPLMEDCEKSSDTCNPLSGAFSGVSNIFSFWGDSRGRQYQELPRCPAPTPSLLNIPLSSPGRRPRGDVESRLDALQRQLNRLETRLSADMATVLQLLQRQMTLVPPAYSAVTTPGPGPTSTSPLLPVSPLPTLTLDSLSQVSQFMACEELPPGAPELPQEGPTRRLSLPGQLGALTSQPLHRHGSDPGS

SMILES	hERG current change (%, negative = inhibition) at 10uM [%]
Cc1cccc2cc(CN(Cc3cccnc3)C(=O)c3cccs3)c3nnnn3c12	26.1
CN1CCN(C(=O)c2c(O)c3cccc4c3n(c2=O)CCC4)CC1.Cl	6.48
COc1cc(OC)c2c(C)cc(=O)oc2c1C(CCN1CCOCC1)c1ccc(N(C)C)cc1 (stereo not drawn)	-28.5
COc1ccc(N2CCN(CC(=O)Nc3c(C)cc(C)cc3C)CC2)cc1	0.738
Cc1cc(OC(C)C(=O)NCc2ccncc2)c2c(C)cc(=O)oc2c1 (stereo not drawn)	-49.2
CCOC(=O)N1CCN(C(=O)c2ccc(OCC)cc2)CC1	-28.3
O=S(=O)(CCN1CCOCC1)c1ccc(OC(F)(F)F)cc1	2.9
COc1ccc(Cl)cc1C(=O)C1CCCN(Cc2cnc(N3CCOCC3)s2)C1 (stereo not drawn)	-57.6
CCOC(=O)c1cnc(SCC(=O)Nc2nnc(CC)s2)nc1N	8.46
O=C(c1ccc2c(c1)OCCO2)C1CCN(C(=O)c2ccc(F)cc2)CC1	-13
O=C(c1cc(COc2ccc(F)cc2Cl)on1)N1CCC(c2ccncc2)CC1	-72.5
Cc1ccccc1S(=O)(=O)Oc1ccccc1C(=O)Oc1ccccc1	-1.26
CC1(c2ccccc2)NC(=O)N(Cc2ccc([N+](=O)[O-])cc2)C1=O (stereo not drawn)	-31
COc1cc(CN(C)CC2CCCN(CCc3ccc(F)cc3)C2)c(Cl)cc1O (stereo not drawn)	-30
O=C(CN(Cc1ccco1)C(=O)c1ccc(Cl)cc1)Nc1c(Cl)cc(Cl)cc1Cl	7.76
O=C(O)CC1Sc2nc3ccccc3n2C1=O (stereo not drawn)	8.05
Cc1ccc(NC(=O)c2sc(C)nc2C)c(C)c1	1.97
c1cnc2ccc(C(c3nnnn3C3CCCCC3)N3CCN4CCCC4C3)cc2c1 (stereo not drawn)	-109
CS(=O)(=O)c1ccc2nnn(OCC(=O)Nc3ccc(Br)cc3Br)c2c1	7.34
CCOC(=O)c1ccc(Cl)c(NC(=O)c2ccc(-c3ccccc3)cc2)c1	1.02
OCC1(CCc2ccccc2)CCN(Cc2c(F)ccc(F)c2F)CC1	-36.9
CCN(CC)CC(=O)Nc1ccc(Cl)cc1C(=O)c1ccccc1	-21.2
CCCN1CCN(CCCNC(=O)Cn2cc3c(n2)CCCC3)CC1	-7.41
FC(F)(F)c1cccc(CNC2CCN(Cc3ccccc3)CC2)c1	-28.3

SMILES	hERG current change (%, negative = inhibition) at 10uM [%]
COc1ccc(C(=O)Nc2c(N)nc(SCC(=O)Nc3ccc(NC(C)=O)cc3)[nH]c2=O)cc1	21.9
O=C(CN1CCCCC1)NNc1nc(-c2ccccc2)c2cc(Cl)ccc2n1	-58
COc1ccc(/C=C(/NC(=O)c2ccccc2)C(=O)NCc2ccco2)cc1	27
CCCc1cc(N2CCCC(C(=O)Nc3c(OC)cccc3OC)C2)n2ncnc2n1 (stereo not drawn)	-10.7
COc1ccc(C2=CC3=C(Br)C(=O)C(C)(O)C(=O)C3=CO2)cc1 (stereo not drawn)	11.9
O=S(=O)(c1ccc(Br)cc1)N1CCCN(Cc2cccc(F)c2)CC1	-17.9
CC(=O)NCCC(=O)N1CCCC(C(=O)c2ccc3c4c(cccc24)CC3)C1 (stereo not drawn)	-18.5
CSc1ccc(CNC2CC2)cc1.Cl	-7.3
COc1cccc(-n2c(SCC(N)=O)nnc2-c2ccncc2)c1	16
CCCN(CC(=O)Nc1ccccc1OC)C(=O)Cc1ccc2c(c1)CCC2	-18.1
CCCCN1C(=O)/C(=C/c2ccc(N(C)C)cc2)C(=O)N(Cc2ccco2)C1=O	7.86
CCCOc1ccc(S(=O)(=O)N2CCCC2)cc1[N+](=O)[O-]	-30.1
O=C(c1ccco1)N1CCCC(c2nc3c(nnn3Cc3ccccc3)c(=O)[nH]2)C1 (stereo not drawn)	-8.47
COc1cccc(NC(=O)C2CCCN(c3ncnc4c3nc3n4CCCCC3)C2)c1 (stereo not drawn)	-67.4
Cc1cc(C)cc(Nc2cc(C)nc3nc(C)nn23)c1	-14.7
COC(=O)C(CCSC)NC(=O)c1cccc([N+](=O)[O-])c1 (stereo not drawn)	-12.1
CC1CN(C(=O)CN2C(=O)NC3(CCCC3)C2=O)C(=Nc2cccc(S(=O)(=O)N(C)C)c2)S1 (stereo not drawn)	-32
Cc1cccc(NC(=O)CN(c2ccc(C(C)C)cc2)S(=O)(=O)c2c(C)nn(C)c2C)n1	-12.2
COc1ccc(-n2c(SCC(=O)Nc3nccs3)nnc2-c2ccoc2C)cc1	-80
O=C(CCNC(=O)c1ccco1)Nc1ccccc1	15
c1ccc(-c2ccc3nnnn3n2)cc1	5.72
Cc1ccccc1OCCCC(=O)Nc1ccc2c(c1)OCO2	5.46
COc1ccc(-c2noc(CCCC(=O)Nc3cccnc3)n2)cc1OC	-6.97
C(=N\N=C\c1cccs1)/c1cccs1	-2.57

SMILES	hERG current change (%, negative = inhibition) at 10uM [%]
Cc1ccc(NC(=O)Cn2cnc3cc([N+](=O)[O-])ccc3c2=O)c(Cl)c1	16.4
CN(C)c1ccc(C(=S)N2CCCCC2)cc1	8.24
CCC(=O)c1ccc(OCC(O)CN2CCOCC2)cc1 (stereo not drawn)	7.44
COc1cc(/C=C/C(=O)OCC(=O)NC2CCS(=O)(=O)C2)ccc1OC(F)F (stereo not drawn)	-14
CC(C)(C)C(=O)NC1(C(F)(F)F)N=C2SCCN2C1=O (stereo not drawn)	-4.77
Cc1ccc(-c2nc(CN3CCCCC3)cc(CN3CCCCC3)c2O)cc1.Cl	-62.5
O=c1[nH]c(O)c(N=Nc2cccc(S(=O)(=O)N3CCOCC3)c2)c(=O)[nH]1	-73.7
O=C(O)C(=O)O.c1cc2c(cc1OCCNC1CCCC1)CCC2	0.00128
O=C(Nc1cc(Cl)ccc1O)C1CC(c2ccccc2Cl)=NO1 (stereo not drawn)	20.3
CC(C)(C)NC(=O)CN1C(=O)/C(=C/c2ccccc2)SC1=S	10
Br.O=C(CN1C2=NCCN2c2ccccc21)c1ccc(Br)s1	-64.5
Cc1cc(C)c(C)c(OCC(=O)N2CCN(c3ccccn3)CC2)c1	-33.6
CCOC(=O)c1ccccc1NC(=S)N1CC(C)CC(C)C1 (stereo not drawn)	-7.45
CCN(CC(=O)Nc1c(F)cccc1F)C(=O)CCC(=O)c1ccc(F)cc1	-12.1
O=C(O)Cn1nc2c3c(cccc3c1=O)-c1ccccc1-2	8.18
O=C(N/N=C\c1cccc(F)c1)c1ccc(Cn2cc(Br)c([N+](=O)[O-])n2)o1	-33.9
COc1ccc(-c2nn(-c3ccccc3)cc2/C=N/N=C(N)N)cc1OC	-27.8
CN(C)CCN1C(=O)C2C3C=CC(C3)C2C1=O (stereo not drawn)	20.6
COC(=O)Cn1c(=O)c(C(=O)CCl)c(N)n(Cc2ccccc2)c1=O	-0.133
CC1(O)CCN2C(=O)CCc3cccc1c32 (stereo not drawn)	-9.44
Cc1ccc(C(=O)Nc2ccc(CN3CCCCC3)cc2)c(C)c1	-35.2
CCCCCCCCn1c(N2CCN(c3cccc(Cl)c3)CC2)nc2c1c(=O)[nH]c(=O)n2C	5.65
CC(NC(=O)c1ccco1)c1ccc(-n2ccnc2)cc1 (stereo not drawn)	-37
Cc1nc2ccn(Cc3ccccc3)c(=O)c2cc1C(=O)N1CCN(c2ccccc2)CC1	-74

SMILES	hERG current change (%, negative = inhibition) at 10uM [%]
CC(C)Cn1c(N)c(C(=O)COC(=O)c2ccc(O)cc2)c(=O)n(C)c1=O	-10.6
Cc1cc(S(=O)(=O)Nc2ccc3ccccc3c2)c(C)s1	-0.508
O=[N+]([O-])c1ccc(N=Nc2c(Cl)cc(O)cc2Cl)cc1	18.2
Cc1cc(NC(=O)C23CC4CC(C2)CC(n2cnc([N+](=O)[O-])n2)(C4)C3)no1	-32.4
O=C(CSc1ccc(Cl)cc1)Nc1ccccc1N1CCN(C(=O)c2ccc(Cl)cc2)CC1	-10.7
Nc1cccc(NP(=O)(c2ccccc2)c2ccccc2)c1	11.7
COc1ccc(N/C=C/C(=O)c2ccc(Cl)cc2)cc1	-13.7
CCCCOc1ccc(CN(CCO)CCO)cc1[N+](=O)[O-].Cl	-22
Clc1ccc(SCCOCCN2CCCCCC2)cc1.O=C(O)C(=O)O	-73.3
Cc1ccc(SCc2[nH]nc3c2C(c2cccnc2)C(C#N)=C(N)O3)cc1 (stereo not drawn)	-2.64
COc1ccc(N2CCN(C(=O)c3ccccc3F)CC2)c([N+](=O)[O-])c1	-51.3
COc1ccc(-n2nc(C(=O)NCC(=O)NCCCN3CC(C)CC(C)C3)c3ccccc3c2=O)cc1Cl (stereo not drawn)	-62.3
COc1ccc(CN2CCN(Cc3ccc(OC)c(OC)c3OC)CC2)cc1.O=C(O)C(=O)O	-41.3
CCN(Cc1ccccc1)S(=O)(=O)c1ccc(C(=O)N(CCCN(C)C)c2nc3cc4c(cc3s2)OCO4)cc1.Cl	-45.2
COc1cccc(OC)c1C(=O)Nc1c(C(=O)N2CCN(C)CC2)oc2ccccc12	-29.1
Cn1cnc([N+](=O)[O-])c1Sc1ccc([N+](=O)[O-])cc1	-62.1
COc1ccc(CNCC(O)(c2ccc(F)cc2)c2ccc(F)cc2)cc1OC	-62.1
O=C(COC(=O)C1CC(=O)N(Cc2ccccc2)C1)Nc1ccccc1F (stereo not drawn)	7.39
COc1cc(/C=N/NC(=S)NCCN2CCOCC2)cc(OC)c1O	12.7
CCCCOc1[nH]c2nc(-c3ccco3)n(Cc3ccco3)c(=N)c2c1C#N	-69.1
CCOC(=O)N1CCN(Cc2cn[nH]c2-c2ccc(-c3ccccc3)cc2)CC1	-54.8
